The results in this text go back to PubChem BioAssay (EPA / NIEHS).

Read-out in assay [1]: Tissue Factor, F3 (gene 2152)
The assay can be described thus: BSK_CASM3C_TissueFactor: BioMAP Diversity Plus: CASM3C Assay for Tissue Factor Biomarker Activity (AID 2283052).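 Further: cell surface tissue factor protein level read by ELISA.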 Conditions: primary human coronary artery smooth muscle cells; actives raise or lower the signal.

Read-out in assay [2]: Interferon-gamma inducible Protein 10 (IP10), CXCL10 (gene 3627)
Put plainly: BSK_hDFCGF_IP10: BioMAP Diversity Plus: hDFCGF Assay for Interferon-gamma inducible Protein 10 (IP10) Biomarker Activity (AID 2283053). Conditions: primary human foreskin fibroblasts; actives raise or lower the signal. In a few lines:
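IP-10 levels, quantified by ELISA, are taken from human foreskin fibroblast cultures 24 h after chemical treatment, with DMSO serving as negative control and baseline for bidirectional analysis.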

Read-out in assay [3]: Urokinase-type plasminogen activator receptor (uPAR), PLAUR (gene 5329)
The assay can be described thus: BSK_CASM3C_uPAR: BioMAP Diversity Plus: CASM3C Assay for Urokinase-type plasminogen activator receptor (uPAR) Biomarker Activity (AID 2283054).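 Further: cell-surface uPAR protein level quantified by ELISA.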 Conditions: primary human coronary artery smooth muscle cells; actives raise or lower the signal.

Read-out in assay [4]: Vascular cell adhesion molecule 1 (VCAM1), VCAM1 (gene 7412)
Put plainly: BSK_CASM3C_VCAM1: BioMAP Diversity Plus: CASM3C Assay for Vascular cell adhesion molecule 1 (VCAM1) Biomarker Activity (AID 2283055).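 Further: VCAM-1 protein level quantified by ELISA on the cells.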 Conditions: primary human coronary artery smooth muscle cells; actives raise or lower the signal.

Read-out in assay [5]: Collagen III, COL3A1 (gene 1281)
The assay can be described thus: BSK_hDFCGF_CollagenIII: BioMAP Diversity Plus: hDFCGF Assay for Collagen III Biomarker Activity (AID 2283056). Conditions: primary human foreskin fibroblasts; actives raise or lower the signal. In a few lines: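 Human foreskin fibroblast primary cultures sampled 24 h after dosing; Collagen III quantified by ELISA. Signal fitted bidirectionally against DMSO baseline.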

Read-out in assay [6]: Epidermal growth factor receptor (EGFR), EGFR (gene 1956)
The assay can be described thus: BSK_hDFCGF_EGFR: BioMAP Diversity Plus: hDFCGF Assay for Epidermal growth factor receptor (EGFR) Biomarker Activity (AID 2283057). The note with it: primary human foreskin fibroblasts; actives raise or lower the signal. In outline: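 Measured by ELISA: EGFR levels on primary human foreskin fibroblasts 24 h after chemical treatment, analysed relative to DMSO with bidirectional fitting.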

Read-out in assay [7]: Interleukin-8 (IL8), CXCL8 (gene 3576)
Put plainly: BSK_hDFCGF_IL8: BioMAP Diversity Plus: hDFCGF Assay for Interleukin-8 (IL8) Biomarker Activity (AID 2283058). Conditions: primary human foreskin fibroblasts; actives raise or lower the signal. In a few lines:
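Primary human foreskin fibroblasts (hDFCGF system) dosed with chemical; IL-8 measured by ELISA 24 hours later. Bidirectional curve fitting relative to DMSO baseline; cytotoxicity tracked in parallel cultures by SRB total protein staining.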

Assay [8] in a line: BSK_hDFCGF_Proliferation: Cell Proliferation Assessment in the BioMAP Diversity Plus: hDFCGF Assay (AID 2283059).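 Further: curves fitted for both rise and fall of signal versus DMSO baseline.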 Conditions: primary human foreskin fibroblasts. In outline: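 Sub-confluent human foreskin fibroblast cultures receive test chemical […]. Relative cell number is quantified by sulforhodamine B staining (0.1%, after 10% TCA fixation) at 560 nm, with bidirectional fitting referenced to DMSO.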

Read-out in assay [9]: Macrophage colony-stimulating factor (MCSF), CSF1 (gene 1435)
Put plainly: BSK_hDFCGF_MCSF: BioMAP Diversity Plus: hDFCGF Assay for Macrophage colony-stimulating factor (MCSF) Biomarker Activity (AID 2283060). The note with it: primary human foreskin fibroblasts; actives raise or lower the signal. In outline:
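Human foreskin fibroblast primary cultures; M-CSF measured by ELISA 24 hours after chemical dosing. Bidirectional fitting relative to DMSO, with overt cytotoxicity tracked by parallel SRB total-protein staining (0.1% SRB, 10% TCA fixation, 560 nm).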

Assay [10] can be described thus: BSK_hDFCGF_SRB: Viability Assessment in the BioMAP Diversity Plus: hDFCGF Assay (AID 2283061).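 Further: cells exposed to compound for 24 h before the read.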 The note with it: primary human foreskin fibroblasts. In outline: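 Human foreskin fibroblasts in 96-well plates were treated 24 h. Total protein was measured by 0.1% SRB staining after 10% TCA fixation, read at 560 nm. Data were fitted bidirectionally against DMSO.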
Read-out in assay [11]: Monokine induced gamma interferon (MIG), CXCL9 (gene 4283)
Put plainly: BSK_hDFCGF_MIG: BioMAP Diversity Plus: hDFCGF Assay for Monokine induced gamma interferon (MIG) Biomarker Activity (AID 2283063). Conditions: primary human foreskin fibroblasts; actives raise or lower the signal. In outline: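 MIG/CXCL9 measured by ELISA 24 h after dosing primary human skin fibroblasts. Activity fitted in both directions against DMSO controls. Cytotoxicity was checked in parallel cultures by SRB staining read at 560 nm.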

Read-out in assay [12]: Vascular cell adhesion molecule 1 (VCAM1), VCAM1 (gene 7412)
Put plainly: BSK_hDFCGF_VCAM1: BioMAP Diversity Plus: hDFCGF Assay for Vascular cell adhesion molecule 1 (VCAM1) Biomarker Activity (AID 2283065).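 On AC50: VCAM-1 protein level quantified by ELISA after 24 h chemical exposure.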 Conditions: primary human foreskin fibroblasts; actives raise or lower the signal. In a few lines:
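Human foreskin fibroblast primary cells dosed with chemical, VCAM-1 measured by ELISA at 24 h. Bidirectional curve fitting relative to DMSO as negative control/baseline.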

Read-out in assay [13]: Plasminogen activator inhibitor-1 (PAI1), SERPINE1 (gene 5054)
The assay can be described thus: BSK_hDFCGF_PAI1: BioMAP Diversity Plus: hDFCGF Assay for Plasminogen activator inhibitor-1 (PAI1) Biomarker Activity (AID 2283066). Conditions: primary human foreskin fibroblasts; actives raise or lower the signal. In a few lines: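 PAI-1 levels, determined by ELISA, served as the endpoint in human foreskin fibroblast cultures exposed to compound for 24 h, with DMSO as baseline.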

Read-out in assay [14]: Intercellular Adhesion Molecule 1 (ICAM1), ICAM1 (gene 3383)
The assay can be described thus: BSK_KF3CT_ICAM1: BioMAP Diversity Plus: KF3CT Assay for Intercellular Adhesion Molecule 1 (ICAM1) Biomarker Activity (AID 2283067). The note with it: primary human keratinocytes with fibroblasts; actives raise or lower the signal. In a few lines: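 Human keratinocyte–foreskin fibroblast co-culture was treated for 24 h. Cell-surface ICAM-1 was quantified by ELISA, fitted bidirectionally relative to DMSO. Cytotoxicity was checked in parallel cultures by SRB total-protein staining.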

Read-out in assay [15]: Interferon-gamma inducible Protein 10 (IP10), CXCL10 (gene 3627)
Put plainly: BSK_KF3CT_IP10: BioMAP Diversity Plus: KF3CT Assay for Interferon-gamma inducible Protein 10 (IP10) Biomarker Activity (AID 2283068). The note with it: primary human keratinocytes with fibroblasts; actives raise or lower the signal. In outline:
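ELISA read-out of IP-10 after 24 h chemical dosing of human skin primary co-culture (keratinocytes, foreskin fibroblasts). Gain or loss of signal relative to DMSO, bidirectional curve fit.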

A short description of assay [16]: BSK_KF3CT_SRB: Viability Assessment in the BioMAP Diversity Plus: KF3CT Assay (AID 2283069).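 Further: total protein by sulforhodamine B staining as a cytotoxicity measure; read 24 h after compound addition; fitted for both signal gain and loss against DMSO baseline.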 The note with it: primary human keratinocytes with fibroblasts. In outline:
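Human keratinocyte and foreskin fibroblast co-culture exposed to chemical for 24 h. Total protein measured in parallel cultures by 0.1% sulforhodamine B staining after 10% TCA fixation, read at 560 nm; bidirectional fit relative to DMSO.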

Read-out in assay [17]: Interleukin-1 alpha (IL1a), IL1A (gene 3552)
Put plainly: BSK_KF3CT_IL1a: BioMAP Diversity Plus: KF3CT Assay for Interleukin-1 alpha (IL1a) Biomarker Activity (AID 2283070). Conditions: primary human keratinocytes with fibroblasts; actives raise or lower the signal. In a few lines: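 Primary human keratinocyte plus foreskin fibroblast co-culture, dosed and measured at 24 h in 96-well plates. IL-1a level quantified by ELISA; bidirectional fit relative to DMSO.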

Read-out in assay [18]: TIMP metallopeptidase inhibitor 2 (TIMP2), TIMP2 (gene 7077)
Put plainly: BSK_KF3CT_TIMP2: BioMAP Diversity Plus: KF3CT Assay for TIMP metallopeptidase inhibitor 2 (TIMP2) Biomarker Activity (AID 2283071). Conditions: primary human keratinocytes with fibroblasts; actives raise or lower the signal. In outline:
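Keratinocyte–fibroblast co-culture, 24 h exposure; TIMP-2 ELISA, DMSO-normalised bidirectional fit. Parallel SRB (0.1%, TCA-fixed, 560 nm) total-protein staining gauges cytotoxicity.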

Read-out in assay [19]: TIMP metallopeptidase inhibitor 1 (TIMP1), TIMP1 (gene 7076)
Put plainly: BSK_hDFCGF_TIMP1: BioMAP Diversity Plus: hDFCGF Assay for TIMP metallopeptidase inhibitor 1 (TIMP1) Biomarker Activity (AID 2283062). The note with it: primary human foreskin fibroblasts; actives raise or lower the signal. In a few lines: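 Human foreskin fibroblast primary cultures dosed for 24 h; secreted/surface TIMP-1 quantified by ELISA. Bidirectional curve fitting against DMSO baseline; cytotoxicity tracked in parallel cultures by SRB total-protein staining.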

Read-out in assay [20]: Matrix Metallopeptidase 1 (MMP1), MMP1 (gene 4312)
Put plainly: BSK_hDFCGF_MMP1: BioMAP Diversity Plus: hDFCGF Assay for Matrix Metallopeptidase 1 (MMP1) Biomarker Activity (AID 2283064). Conditions: primary human foreskin fibroblasts; actives raise or lower the signal. In outline: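 Primary human foreskin fibroblasts exposed to chemicals for 24 h; MMP1 measured by ELISA. Cytotoxicity tracked by SRB staining in parallel cultures; bidirectional fit relative to DMSO.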

“And” between values parts separate entries of the source, which are not always exact repeats. Equal values may be shown once. Some structures have more than one record in an assay (separate samples or runs), and their calls can disagree. The source made the active and inactive calls. How the source made its calls: active means hit-call score of the fitted dose curve at least 0.9, where 1 is the maximum; inactive means score below 0.9.

`OCCC(F)(F)C(F)(F)C(F)(F)C(F)(F)C(F)(F)C(F)(F)F`: the outcome in [1], in [2], in assay [3], in assay [4], in [5] and in assay [6] was inactive. Moreover, the outcome in [7], in assay [8], in [9], in [10], in assay [11] and in assay [12] was inactive. Moreover, the result in [13], in assay [14], in assay [15], in assay [16], in assay [17] and in assay [18] was inactive. For the same compound, the AC50 is 52.6 µM (active) in assay [2]; 46.3 µM (active) in assay [5]; 46.4 µM (active) and 57.9 µM (active) in assay [7]; 48.3 µM (active) and 47.4 µM (active) in assay [8]; 54.2 µM (active) in assay [9]; 51.3 µM (active) and 46.8 µM (active) in [10]. The AC50 is 55.4 µM (active) and 54.7 µM (active) in assay [11]; 30 µM (active) and 47.4 µM (active) in assay [12]; 53.5 µM (active) and 55.3 µM (active) in assay [13].
Turning to `CC[C@H](C)[C@@H](C(=O)O)n1sc2ccccc2c1=O`, the outcome in [1], in assay [2], in [3], in [4], in assay [5] and in assay [6] was inactive. The result in assay [7], in assay [8], in [9], in assay [10], in [19] and in assay [11] was inactive. Moreover, the outcome in assay [12], in [13], in assay [14], in [15], in assay [16] and in assay [17] was inactive. Also, the result in assay [18] was inactive.
With `NC(=O)N1C(=O)C(C(=O)c2cc(Cl)cs2)c2cc(F)c(Cl)cc21` (stereo unspecified), the outcome in assay [1] and in assay [6] was inactive. For the same compound, the AC50 in [2] was 5.92 µM (active); in assay [3], 27.3 µM (active); in [4], 5.41 µM (active); in assay [5], 4.54 µM (active); in assay [7] it was 16.6 µM (active); in assay [8] it was 1.54 µM (active). The AC50 in [9] is 2.1 µM (active); in assay [10], 5.47 µM (active); in [19], 5.17 µM (active); in assay [11], 12.7 µM (active); in assay [20], 10.3 µM (active); in assay [12], 5.54 µM (active). Further, the AC50 in assay [13] was 1.71 µM (active); in assay [14] it was 12.4 µM (active); in assay [15] it was 8.07 µM (active); in assay [16], 6.16 µM (active); in assay [17], 12.9 µM (active); in [18] it was 11.2 µM (active).
As to `CC(=O)NC1(c2cccc(F)c2)CCN(CC[C@@]2(c3ccc(Cl)c(Cl)c3)CN(c3ccccc3)C(=O)CO2)CC1`, the outcome in assay [1], in assay [4], in assay [6], in [14], in [17] and in [18] was inactive. Moreover, the AC50 in [2] was 28.2 µM (active); in assay [3], 16.6 µM (active); in assay [5], 6.66 µM (active); in assay [7], 25.9 µM (active); in [8], 13.4 µM (active); in assay [9], 24.5 µM (active). Besides, the AC50 in assay [10] is 24.5 µM (active); in assay [19], 26.7 µM (active); in assay [11], 31.8 µM (active); in assay [20] it was 30.2 µM (active); in assay [12], 27 µM (active); in assay [13], 23.8 µM (active). The figures for the AC50 in assay [15] and in assay [16] were 25.3 µM (active) and 25.1 µM (active), respectively.
